Data: PubChem BioAssay (NCI)
The panel holds about 83,000 compounds, 20% with a hit somewhere; the sample as a whole holds those more often.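 Treatment: one concentration, 48 hours, 96-well format. Scoring: percent growth, with anything below 10 considered active.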 Unmarked numbers belong to inactive results. The source made the active and inactive calls.

test system: CAKI-1 renal; assay: NCI-60 one-dose screen, 48 h (100 = growth as untreated, 0 = no growth, -100 = all killed); settings: 10 µM unless noted

| Compound | growth |
| --- | --- |
| CC1(C)[C@@H](O[C@@H]2OC[C@@H](O[C@@H]3O[C@H](CO)[C@@H](O)[C@H](O)[C@H]3O[C@@H]3OC[C@@H](O)[C@H](O)[C@H]3O)[C@H](O)[C@H]2O[C@@H]2O[C@H](CO)[C@@H](O)[C@H](O)[C@H]2O)CC[C@]2(C)[C@H]3CC[C@]45OC[C@@]6(CC[C@](C)(C=O)C[C@H]64)[C@H](O)C[C@@]5(C)[C@]3(C)CC[C@@H]12 | -91.5% (active) |
| O=C(CCl)NNc1nccc(Nc2ccc(S(=O)(=O)Nc3ccncc3)cc2)n1 | 30.4% |
| CS(=O)(=O)Nc1cc(-c2ccc3ncc(C#N)c(Nc4ccc(F)c(Cl)c4)c3c2)cnc1Cl | 4.91% (active) |
| Cc1[nH]c(C2CC(c3ccc(C(F)(F)F)c(F)c3)=NN2c2ccccc2)c(C)c1C(=O)NCC(F)(F)F (stereo not given) | 59% |
| O=P(O)(O)OCC1OC(n2cnc3c(NCc4ccco4)ncnc32)C(O)C1O (stereo not given) | -42.3% (active) |
| C=CN(C(=O)N1CCN(c2cc3c(cc2F)c(=O)c(C(=O)O)cn3C2CC2)CC1)c1nc(-c2ccc(OC)cc2)cs1 | 17.3% |
| CC(=O)Oc1ccc(OC(C)=O)c2ccccc12 | 100% |
| O=C1c2ccccc2C(=O)c2c1cc1c(c2[N+](=O)[O-])OCO1 | 2.82% (active) |
| Cc1cccc2c1C[C@@]1(C2=O)C(c2ccc(C(C)(C)C)cc2)=NOS1=O (stereo not given in full) | 94.2% |
| COc1cccc(Nc2ncnc3cc(NC(=O)CCl)ccc23)c1 | -97.2% (active) |
| NC(N)=NS(=O)(=O)c1ccc(NC2=C(I)C(=O)c3ncccc3C2=O)cc1 | 90.4% |
| Cc1c(CN)cc(-c2ccc(Cl)cc2)n1-c1ccccc1 | 40.7% |
| O=C1Nc2ccccc2C1(c1c[nH]c2ccccc12)c1c[nH]c2ccccc12 | 44% |
| CCn1c(-c2cc3c([nH]c4ccccc43)c(-c3cccc(O)c3)n2)n[nH]c1=S | 47.9% |
| CCN(CC)c1ccc(/C=N/NC(=O)Cc2ccc(Nc3ccnc(C(F)(F)F)c3)cc2)c(O)c1 | -20.8% (active) |
| COc1ccc2c(c1)c(-c1nc(-c3c[nH]c4ncccc34)cs1)cn2CCCN1CCOCC1 | 28.8% |
| CNC(C)[C@H]1CCC2C3CC=C4C(=O)[C@@H](NC(=O)C=C(C)C)CC[C@]4(C)C3CC[C@@]21C (stereo not given in full) | 3.96% (active) |
| CN(Cc1ccccc1)c1nc(Cl)c(C2CC(c3ccccc3)=NN2c2ccccc2)s1 (stereo not given) | 68.7% |
| N#CC1=C(N)Oc2ccc3ccccc3c2C1c1ccc([N+](=O)[O-])cc1 (stereo not given) | 52.8% |
| COc1ccc(C(=O)Cn2c(C(=O)c3ccc(OC)cc3)nc3ccccc32)cc1 | 25.4% |

| Compound | growth |
| --- | --- |
| CC1C(/C=N/NC(N)=S)C(C#N)(C#N)C1(C#N)C#N (stereo not given) | 91.8% |
| O=C(Cc1ccc(/C=C/C(=O)c2ncc[nH]2)cc1)Nc1cc(C(F)(F)F)cc(C(F)(F)F)c1 | 78.5% |
| CCOC(=O)c1ccccc1-c1c2ccc(=[N+](C)C)cc-2oc2cc(N(C)C)ccc12 | -26.9% (active) |
| CCN1C(=O)N(CC)C2C1NN=c1s/c(=C\c3ccc(C(F)(F)F)cc3)c(=O)n12 (stereo not given) | 25.9% |
| Cc1nn(-c2ccccc2)c(N)c1N=C1NC(=O)/C(=C/c2ccc(Br)cc2)S1 | 68% |
| O=C(c1c[nH]c2ccccc12)c1n[nH]c(=S)n1-c1cccc(Br)c1 | 77.2% |
| Cc1ccc(/C=C/C(=O)Nc2ncc(Cc3ccc(F)cc3)s2)o1 | 35.4% |
| O=C1/C(=C\c2cccc3nccnc23)SC(=S)N1CCc1ccc(O)cc1 | 79.1% |
| COc1cccc(/C=C/C(=O)c2cccc(Nc3nc(Nc4ccccc4)nc(Nc4ccccc4)n3)c2)c1 | 84.4% |
| C=C1C(=O)O[C@H]2[C@H]1CC/C(COC(=O)c1cc3cc(Cl)ccc3[nH]1)=C\CC[C@@]1(C)O[C@@H]21 | -89.8% (active) |
| COc1ccc(Cn2cc(C(=O)N=Nc3c(O)[nH]c4c(C)cccc34)nn2)cc1 | 77.1% |
| NC(=O)c1cnc(Nc2cccc(N)c2)nc1NCCCNC(=O)C1CCC1 | 37.2% |
| CC1=C2[C@@H](CC1)[C@]1(C)O[C@@](C3CCCCC3)(C[C@H]1OC(=O)CO)[C@H]2OC(=O)/C=C/c1ccccc1 | 78.4% |
| O=C(Nc1cnc(Nc2ccc(N3CCOCC3)nc2)nc1Oc1ccc(C(F)(F)F)cc1)c1ccncc1 | 90.4% |
| Cc1c2cccnc2c(C)c2c1c1cc(CO)ccc1n2C | 7.09% (active) |
| CCN1CCN(CC(=O)Nc2ccc(-c3cn4c(n3)sc3cc(Oc5ccnc(C(=O)NC)c5)ccc34)cc2)CC1 | 67.4% |
| COc1cc(OC)c2sc(-c3ccc(-n4cncc4-c4cc(OC)c(OC)c(OC)c4)cc3)nc2c1 | 24.3% |
| Ic1ccccc1I | 105% |
| CCC1S/C(=N\N=C(\C)c2cc3cc(Cl)ccc3o2)N(c2ccccc2)C1=O (stereo not given) | 60.1% |
| CN(CCCNC(=O)CCOCCOCCOCCNC(=O)Cc1ccc2ccc3cccc4ccc1c2c34)CCCNc1cc(-c2ccc3ccccc3c2)nc2ccccc12 | -82.4% (active) |
